15 compounds from PubChem BioAssay (EPA / NIEHS) can be followed below.

As a reminder, the AC50 is the concentration at which the activity in the assay is half-maximal.

The structures appear in SMILES notation. Activity calls are given as the source filed them. The calls were made as follows: active = hit-call score of the fitted dose curve at least 0.9, where 1 is the maximum; inactive = score below 0.9.

A short description of this assay: CCTE_Shafer_MEA_acute_cross_correlation_area: CCTE's Neural Acute Assay for Area of Cross Correlation, Shafer Lab (AID 2284024).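 Also: curves fitted for loss of cross-correlation area so actives lower synchrony.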 The method, then: CCTE_Shafer_MEA_acute assay is conducted using Axion Biosystems 48 well microelectrode array (MEA) plates and Maestro recording system. Each well of the MEA plate contains a grid of 16 microelectrodes embedded in the culture surface. Electrically active cells, such as neurons, can be cultured over the electrodes, and electrical activity in these cells can be recorded extracellularly. The spontaneous firing of neurons is captured from each electrode on a microsecond timescale providing both temporally and spatially precise data. […] The CCTE_Shafer_MEA_acute assay uses primary cultures of rat cortical neurons. As these cultures mature over time, neural networks develop functional activity and form cohesive networks in which electrical activity can be highly coordinated. Baseline 40-minute recordings are made on days post-plating 13 or 15, followed by a secondary 40-minute recording after chemical exposure.CCTE_Shafer_MEA_acute_cross_correlation_area is a component of the CCTE_Shafer_MEA_acute assay. It measures the area under the well-wide pooled inter-electrode cross-correlation of action potential firing (not normalized to auto-correlations) within a window centered around 0 for the phase lag during a recording in a microelectrode array (MEA) using Axion Biosystems Maestro 768 channel amplifier with the AxIS adaptive spike detector. The recordings before and after chemical treatment are used to calculate a percent change in the cross correlation area in each well.Data from the assay component CCTE_Shafer_MEA_acute_cross_correlation_area was analyzed into 1 assay endpoint. This assay endpoint, CCTE_Shafer_MEA_acute_cross_correlation_area, was analyzed in the negative analysis fitting direction relative to DMSO as the negative control and baseline of activity. Using a type of functional reporter, gain or loss-of-signal activity can be used to understand electrical activity.
Spontaneous activity in the cortical cultures was recorded using an Axion Biosystems Maestro 768 channel amplifier and Axion Integrated Studios (AxIS) v1.8 (or later) software. The amplifier recorded from all channels simultaneously (gain = 1200 x; sampling rate = 12.5 kHz/channel): raw signals were filtered with a Butterworth band-pass filter (300-5000 Hz), which filters out slower local field potentials leaving only fast potentials, i.e., "spikes", arising from extracellular currents associated with action potentials (Pine 2006; Wheeler and Nam 2011). On-line spike detection of filtered signals was conducted with the AxIS adaptive spike detector, using a threshold of 8x the root mean squared (rms) noise on each channel. Any electrodes with rms noise levels greater than 5 uV were grounded (e.g., no data were recorded). Once grounded, an electrode was grounded for the duration of the experiment. All recordings were conducted at 37 C. Wells were deemed usable if on the day of the exposure >/= 10 electrodes were active (defined as >/= 5 spikes/min). On DIV 13 or 15, a minimum of three wells from one cortical culture preparation were treated with each compound (0.03-40 uM). Prior to recording baseline activity, each mwMEA plate was placed in the Maestro at 37 C and allowed to sit for 20 min while firing rates stabilized. Baseline activity (40 min) was recorded before the addition of each compound. An additional 40 min of spontaneous activity was recorded in the presence of each compound. Changes in network parameters relative to baseline were assessed following compound treatment.
Consider `CC1(C)[C@H](C(=O)O[C@H](C#N)c2cccc(Oc3ccccc3)c2)[C@@H]1/C=C(\Cl)C(F)(F)F`, for which the concentration at half-maximal activity (AC50) was 35.9 nM (active).

Consider `CC(C)(C)c1ccccc1O`, for which the outcome was inactive. `CC(C)[C@@H](Nc1ccc(C(F)(F)F)cc1Cl)C(=O)OC(C#N)c1cccc(Oc2ccccc2)c1` (stereo not given in full): the concentration at half-maximal activity (AC50) was 534 nM (active).

With `CCCCOC(=O)COC(=O)c1ccccc1C(=O)OCCCC`, the AC50 was 11.5 nM (active).

Take `CN(C)C(=S)S`: the result was inactive. The same measure, in the same setting: the result for `Cc1ccccc1OP(=O)(Oc1ccccc1C)Oc1ccccc1C` reads “inactive”; that for `OCCCCO`, “inactive”. `CCCCCCCCCCCCc1cccc(S(=O)(=O)O)c1`: the call was inactive. Regarding `Oc1cc(Cl)c(Cl)cc1Cl`, the call was inactive. Turning to `Cc1cc(C(F)(C(F)(F)F)C(F)(F)F)ccc1NC(=O)c1cccc(I)c1C(=O)NC(C)(C)CS(C)(=O)=O`, the call was inactive. `O=C(Cc1ccccc1)OCCc1ccccc1`: the outcome was inactive. For the compound `N#Cc1cccnc1`, the compound was called inactive. With `Oc1ccc(Cc2ccc(O)cc2)cc1`, the AC50 is 1.64 nM (active). Consider `CS(=O)(=O)c1ccc(C(=O)C2C(=O)CCCC2=O)c(Cl)c1COCC(F)(F)F`, for which the call was inactive. Same read-out and setting: the result for `Clc1cccc(Cl)c1Cl` reads “inactive”.
